Results: PubChem BioAssay AID2551 (National Center for Advancing Translational Sciences (NCATS), 2010)
Hit rate of the full screen: of about 310,000 compounds, about 17,000 (5.5%) were called active. Not shown: some 11% with an inconclusive outcome. The sample as a whole holds a higher share of actives than the screen did. Values without a mark were called inactive. Calls follow the shape of the dose curve; as a rule, active = well fitted inhibition curve with a large enough effect; inconclusive = small, poorly fitted or top-dose-only effect, or effect the other way; inactive = no such curve, though single readings can be large or run the other way.

Target: Nuclear receptor ROR-gamma (Mus musculus) (UniProt P51450)
Sequence (P51450 whole entry, looked up): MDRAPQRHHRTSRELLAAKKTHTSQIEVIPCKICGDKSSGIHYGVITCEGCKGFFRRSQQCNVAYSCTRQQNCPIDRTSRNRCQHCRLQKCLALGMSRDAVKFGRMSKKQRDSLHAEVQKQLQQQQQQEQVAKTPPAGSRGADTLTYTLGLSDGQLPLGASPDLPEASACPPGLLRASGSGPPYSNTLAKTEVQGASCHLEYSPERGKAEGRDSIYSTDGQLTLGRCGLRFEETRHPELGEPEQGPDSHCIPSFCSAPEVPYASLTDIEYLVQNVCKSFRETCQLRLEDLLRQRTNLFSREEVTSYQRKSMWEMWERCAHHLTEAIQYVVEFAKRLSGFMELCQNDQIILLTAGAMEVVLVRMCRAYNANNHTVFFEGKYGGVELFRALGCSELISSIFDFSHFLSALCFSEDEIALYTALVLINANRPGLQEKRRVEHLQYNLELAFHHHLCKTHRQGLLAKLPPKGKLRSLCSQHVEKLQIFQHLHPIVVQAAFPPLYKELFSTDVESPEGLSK
Test: qHTS for inhibitors of ROR gamma transcriptional activity; also: nearly all actives have a fitted effect of over 60% in size
Conditions: Drosophila S2 Gal4-RORgamma UAS-luciferase reporter, 20 h; series mostly up to 53.6 µM; activity change, negative = inhibition: at the top concentration
Procedure, shortened: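 Luminescence from a UAS-regulated Photinus luciferase reporter in stably transfected Drosophila Schneider cells is measured; decreased signal marks ROR gamma inhibition. Fusion expression is induced by 700 uM copper sulfate for 20 hr.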
% is scaled to controls: 0 for no effect and ±100 for the full control effect; potency is read from the fitted curve at half-maximal effect.

`CC(C)n1c(O)c(N=Nc2ccccn2)c2ccccc21` was tested, and the Potency was 8.91 µM (active).
`COc1ccc(/C=N/Nc2nc3ccccc3c(=O)[nH]2)cc1` was tested, and the Potency was 11.2 µM (active).
`O=[N+]([O-])c1c(NCCO)cc(Sc2nc3ccccc3s2)c2nonc12` was tested, and the Potency was 2.82 µM (active).
For `CCn1c(CSCc2c(Cl)cccc2Cl)n[nH]c1=S`, the Potency was 3.16 µM (active).
In the case of `CC(C)(C)C1CCC(=NNC(=O)c2cc(-c3ccccc3)n[nH]2)CC1` (stereo not drawn), the Potency is reported as 11.2 µM (active).
With `C/C(=N/Nc1nc(-c2ccccc2)c(CC(=O)O)s1)c1ccccc1` the Potency was 11.2 µM (active).
With `O=C(Nc1cccc(-c2nc3ccccc3[nH]2)c1)c1ccc(C(=O)Nc2cccc(-c3nc4ccccc4[nH]3)c2)cc1` the Potency was 2 µM (active).
For `COc1cccc(/C=N/Nc2ncc(C(F)(F)F)cc2Cl)c1O`, the Potency was 1.26 µM (active).
For `CCOc1ccccc1N1C(=O)CC(Sc2nccc(C)n2)C1=O` (stereo not drawn), the Potency was 25.1 µM (active).
With `Cc1c(CN2CCC(CO)(CCOc3ccccc3)CC2)[nH]c2ccc(Cl)cc12` the Potency was 11.2 µM (active).
In the case of `CCS(=O)(=O)c1cc([N+](=O)[O-])c(Sc2ccccc2N)s1`, the Potency is reported as 7.94 µM (active).
With `Cc1c(Cl)c([N+](=O)[O-])nn1Cc1ccc(C(=O)N/N=C\c2cc(Cl)ccc2O)o1` the Potency was 5.01 µM (active).

In the case of `COc1ccc(/C=N/Nc2nc(-c3ccc(C)cc3)c(C#N)c(=O)[nH]2)cc1`, the activity change, negative = inhibition is reported as 20.4% [at 1.91 µM].

Point of comparison: `CCn1c(CNS(=O)(=O)c2ccc(Cl)cc2)n[nH]c1=S`, “activity change, negative = inhibition” value -10.8%. Against it:
- COc1ccc(C=Nc2cccc3ncccc23)cc1 — lower, -11%
- COc1ccccc1C(=O)N/C(=C/c1ccc2c(c1)OCO2)C(=O)Nc1cccc(C(=O)O)c1 — higher, 5.47%
- CCOc1ccccc1Nc1ccc2nonc2c1[N+](=O)[O-] — higher, 7.05%
- O=C(CSc1nc2ccccc2s1)Nc1ccc(C(=O)O)cc1 — higher, 12.8%
- CC(C)OCCCNC(=O)CN1C(=O)/C(=C/c2ccccc2F)Oc2ccccc21 — higher, -0.186%
- O=C(CSCc1c(Cl)cccc1Cl)NN1C(=O)c2ccccc2C1=O — higher, -1.68%
- O=C1NC(c2ccccc2)Oc2ccccc21 (stereo not drawn) — higher, 4.56%
- CCN(CC)CCCNC(=O)COc1ccc2oc3c(c2c1)CCCC3 — higher, 6.93%
- Cc1ccc(CNC(=O)C2CCCN2S(=O)(=O)c2ccc3c(c2)C(C)(C)C(=O)N3C)cc1 (stereo not drawn) — higher, -3.5%
- CN1CCN(NC(=O)Nc2ccc(Br)cc2)CC1 — higher, 16.6%
- O=C(COc1ccc(-c2ccccc2)cc1)NN=C1CCCC1 — lower, -25.1%
- CC(NC(=O)C(=O)NN=C1CCC(C(C)(C)C)CC1)c1ccccc1 (stereo not drawn) — lower, -12.8%
- CC1CN(CC(=O)NC(C)c2ccccc2)CC(C)O1 (stereo not drawn) — higher, -6.55%
- Cc1ccc(-c2nc(C)sc2CC(=O)O)cc1 — higher, -0.336%
- CCOC(=O)C(=O)Nc1nc(-c2ccccc2)c(CC)s1 — lower, -31.4%
- Cc1ccc(-c2nc3ccccc3[nH]2)cc1NC(=O)c1sc2ccccc2c1Cl — higher, -7.38%
- O=C(/C=C/c1ccco1)Nc1cccc(-c2nc3ccccc3[nH]2)c1 — higher, 23.4%
- Cc1cccc2[nH]c(CN(C)C(=O)C3CCC(=O)N(CCc4ccccc4)C3)nc12 (stereo not drawn) — lower, -19.4%
- C/C(N)=C(/C#N)C(=O)COC(=O)C1=NN(c2ccccc2)C(=O)CC1 — higher, 10.9%
- N/C(=N\OC(=O)Nc1ccc(Cl)c(Cl)c1)c1ncc(C(F)(F)F)cc1Cl — higher, 7.87%
- COC(=O)Cc1ccc(Oc2ncc(C(F)(F)F)cc2Cl)cc1 — higher, -9.46%
- CCOC(=O)N1CCN(C(=O)COCc2cc(-c3ccc4c(c3)OCO4)on2)CC1 — higher, -3.42%
- CCOC(=O)c1ccc(N2C(=O)CC(Sc3nc(O)c(CC)c(=O)[nH]3)C2=O)cc1 (stereo not drawn) — higher, -0.429%
- Cc1ccnc(SCC(N)=O)n1 — higher, 9.61%
- CCn1ccnc1CNC(=O)CC1C(=O)NCCN1CCCc1ccccc1 (stereo not drawn) — lower, -26.2%
- O=C(NCCS(=O)(=O)N1CCN(c2ccccc2F)CC1)c1ccc(Br)o1 — higher, 14.8%
- Cc1cccc(NC(=O)c2cccnc2Cl)n1 — higher, 7.82%
- OCC1(CCOc2ccccc2)CCN(Cc2cn[nH]c2-c2ccccc2)CC1 — higher, 18.3%
- CC(C)(O)C#Cc1ccc(CN2CCC(CO)(CCc3ccccc3)CC2)cc1 — higher, 1.77%
- CC(C)(C)NC(=O)C(c1ccc(Cl)cc1)N(CCO)C(=O)c1snc(C(N)=O)c1N (stereo not drawn) — lower, -12.6%
- COC(=O)CCc1ccccc1S(=O)(=O)N(CCC(=O)OC)Cc1ccccc1 — higher, -5.18%
- CCOC(=O)C1=C(c2ccccc2)NC(=O)NC1c1cc(OCC)c(O)c([N+](=O)[O-])c1 (stereo not drawn) — higher, 35%
- CCOC(=O)c1cc(Sc2ccccc2N)cc(C(=O)OCC)n1 — higher, 43.4%
- Nc1ccccc1Sc1ccc(C(F)(F)F)cc1[N+](=O)[O-] — higher, 3.1%
- COc1ccc(N2CCN(C3CCCCC3NS(=O)(=O)c3ccccc3)CC2)cc1 (stereo not drawn) — higher, -0.458%
- CCC(Cc1ccccc1)NS(=O)(=O)c1ccc2c(c1)NC(=O)CS2 (stereo not drawn) — higher, 17.2%
- O=C(N/N=C/c1ccc2c(c1)OCO2)c1ccc(Cn2cc([N+](=O)[O-])cn2)o1 — higher, 28.1%
- Cc1ccc(C(=O)O)cc1NC(=O)c1ccc(Cn2nc(C)c(Cl)c2C)o1 — higher, 5.12%
- CC(C)c1c(C(=O)N/N=C/c2ccccc2C(=O)O)nnn1-c1nonc1N — higher, 0.169%
